A selection: hits, their analogues and other compounds. The true share with any hit is near 19%.
IL1B secr inh – inhibitors of inflammasome signaling (IL-1 beta secretion). THP-1 LPS/ATP IL-1B secretion, AlphaLISA, 16 h; active compounds read low. activity change, % at 57.5 µM. hit rate 4.7% among 360,000. AID 743279; in the data active = activity change below about -50%; inconclusive = mostly about -30% to -49%; also: % is scaled to controls: 0 for no effect and ±100 for the full control effect
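THP-1 cells pretreated 1 hr with compounds (up to 57.5 uM final), then stimulated with LPS (250 ng/mL final) plus ATP (1.25 mM final); secreted IL-1B measured by AlphaLISA after 16 hr, decreased signal indicating inhibition.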
HepG2 viability – HepG2 cytotoxicity, counter-screen for TGF-b inhibitors; HepG2 CAGA-GFP viability, ATP luminescence, 18 h; Potency, µM (titrated, usually from 46.1 µM), without a hit: top-dose activity change, negative = cytotoxicity, actives largely listed as cytotoxic; hit rate 0.76% among 410,000; also: potency is read from the fitted curve at half-maximal effect
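CellTiter-Glo luminescence gave cytotoxicity after 18 hours at 37 degrees C. The cells were HepG2 CAGA-GFP in 1% FBS DMEM, stimulated with 500 pg/mL TGF-beta after compound addition. %Activity was normalised to no-cell wells (complete cell-killing) and DMSO (no toxicity), and curves were fitted and classified.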
TDP1 cell CPT – growth inhibition of DT40 Tdp1-/-;hTDP1 cells with camptothecin (screen for TDP1 inhibitors) | Potency, µM (series often up to 46.2 µM), without a hit: at the highest dose activity change, negative = growth inhibition, usual class: inhibitors | chicken DT40 Tdp1-/-;hTDP1 cells + 20 nM CPT, ATP luminescence, 48 h | hit rate 12% among 420,000; also: potency is read from the fitted curve at half-maximal effect; % is scaled to controls: 0 for no effect and ±100 for the full control effect; nearly all actives have a fitted effect of over 55% in size
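Chicken DT40 Tdp1-/- cells stably complemented with human TDP1 were seeded at 400 cells/well in medium containing 20 nM camptothecin, exposed to pin-transferred compounds, and grown at 37 °C for at least 48 hr. Viability was read as ATP luminescence.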
S-ASM inh – inhibitors of human secretory acid sphingomyelinase; hit rate 0.006% among 340,000; P17405; Potency, µM (series often up to 57.5 µM), for inactives: top-dose activity change, negative = inhibition, usual class: inhibitors; placental ASM, HMU-PC fluorogenic substrate, 60 min; also: potency is read from the fitted curve at half-maximal effect
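Fluorogenic HMU-PC substrate (9 uM final) is turned over by placental ASM in 60 min at 37 C after a 10 min compound preincubation. Reaction ended by alkaline stop (pH 10), with fluorescence read at 386/447 nm.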
TGFb SMAD3 inh – inhibitors of TGF-b signaling. HepG2 CAGA-GFP TGF-b/SMAD3 reporter, GFP fluorescence, 18 h; TGF-beta stimulated, 500 pg/mL final. hit rate 1.2% among 410,000. Potency, µM (doses to about 46.1 µM), for inactives: top-dose activity, negative = inhibition, actives largely listed as inhibitors. AID 588855; also: potency is read from the fitted curve at half-maximal effect; % is scaled to controls: 0 for no effect and ±100 for the full control effect; nearly all actives have a fitted effect of over 65% in size
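TGF-beta reporter screen: HEPG2 CAGA-GFP, 1% FBS, 500 pg/mL TGF-beta final, 18 h; per-cell GFP summed per well; curves fitted and categorized by class.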
DT40 TDP1 no CPT – qHTS for Inhibitors of human tyrosyl-DNA phosphodiesterase 1 (TDP1): qHTS in cells in absence of CPT | DT40 Tdp1-/- hTDP1 cells, no CPT, ATP luminescence, 48 h | Potency, µM (series often up to 46.2 µM), for the others: top-dose activity change, negative = growth inhibition, actives largely listed as inhibitors | hit rate 15% among 420,000; also: potency is read from the fitted curve at half-maximal effect; % is scaled to controls: 0 for no effect and ±100 for the full control effect; nearly all actives have a fitted effect of over 55% in size
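Compound effects on proliferation are scored in DT40 Tdp1-/-;hTDP1 cells in the absence of CPT. ATP levels (CellTiter-Glo luminescence) are recorded after a ≥48 hr, 37 °C incubation.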
* = called active by the depositor; i = inactive; ? = inconclusive; · = not tested or not shown; ! = not confirmed by another sample. Unless noted, calls follow the shape of the dose curve; as a rule, active = well fitted curve in the direction sought with a large enough effect; inconclusive = small, poorly fitted or top-dose-only effect, or another doubt; inactive = no such curve, though single readings can be large; an effect the other way counts as inactive or inconclusive.

SMILES	IL1B secr inh	HepG2 viability	TDP1 cell CPT	S-ASM inh	TGFb SMAD3 inh	DT40 TDP1 no CPT
CCCCCC(=O)Nc1ccc(C(=O)CN2C(=O)NC3(CCCCCC3)C2=O)cc1	95	-14%	5.8µM*	-4%	-3%	3.7µM*
CC(C)(C)c1ccc(/C=N/OCC(=O)NCc2ccc(F)cc2)cc1	-69*	-1%	?	-4%	-29%	16µM*
O=C(N/N=C/c1ccccc1O)C(=O)Nc1ccccn1	68	-31%	13µM*	4%	-16%	15µM*
O=C(C[n+]1cccc2cc(Cl)ccc21)c1cccc([N+](=O)[O-])c1	·	-24%	-5%	·	24%	?
CC[C@@]1(C(=O)OC)N[C@H](CN(C)S(=O)(=O)c2ccc(OC)cc2)[C@@H]2C(=O)N(C)C(=O)[C@@H]21	16	-11%	-17%	1%	-2%	10%
COc1ccc(OC)c(S(=O)(=O)N2CCN(c3ccccc3)CC2)c1	-9	-8%	11%	-8%	-5%	5%
O=C(COC(=O)c1cc(-c2ccc(Cl)s2)nc2ccccc12)NCc1ccco1	-6	10%	18µM*	222%	?	16µM*
CN(C)CCCn1c2c3ccccc3ccc2c2oc(=O)c3ccccc3c21	-100*	10µM*!	2.6µM*	i	8.9µM*	4.6µM*
Cc1ccc(S(=O)(=O)N2C[C@H]3C(=O)C[C@@H](c4ccccc4)N(S(=O)(=O)c4cccc(C)c4)[C@H]3C[C@H]2c2ccccc2)cc1	-7	-1%	-23%	·	?	?
CC(C)C[C@H](NC(=O)c1nc[nH]c1C(=O)N1CCC(C)CC1)C(=O)OCc1ccccc1	-9	-52%	?	-1%	?	-18%
CC(=O)c1ccc(NC(=O)COc2ccccc2C(=O)Nc2ccccc2)cc1	2	3%	11µM*	-16%	2%	11µM*
COc1ccc(Cl)cc1NC(=O)CN(c1ccccc1)S(=O)(=O)N(C)C	-10	7%	29µM*	-3%	-33%	18µM*
CCN(Cc1ccccc1)C(=O)Cc1c[nH]c2ccccc12	-7	-22%	3%	-12%	-3%	-23%
COC(=O)c1c(NC(=O)C2=COCCO2)sc(C)c1C	-60*	-42%	-2%	1%	22%	?
Cc1ccc(S(=O)(=O)N(C(=O)c2ccncc2)c2ccc(OC(=O)c3ccncc3)c3ccccc23)c(C)c1	42	-8%	4.6µM*	4%	?	3.7µM*
COc1ccc(CCN2C(=O)COc3ccccc3C2C(=O)Nc2ccc3c(c2)OCCO3)cc1OC (stereo unspecified)	16	·	?	·	·	21µM*
Cc1ccc(N2CCN(C(=O)c3c4c(nc5ccccc35)C(=O)N(C3CCCCC3)C4)CC2)c(C)c1	·	7%	9.2µM*	·	49%	10µM*
COc1cccc(-n2ccnc2SCC(=O)Nc2ccccc2)c1	-15	8%	5.8µM*	3%	3%	8.2µM*
Cc1ccnc(NC(c2cc(C)ccc2O)c2ccc3cccnc3c2O)c1 (stereo unspecified)	·	-48%	?	·	·	10µM*
COc1cc(-c2cc(NC=O)c3ncc(-c4ccc(C(C)=O)cc4)n3c2)ccc1O	14	-31%	9.2µM*	·	?	8.2µM*

Assay outcomes as filed in PubChem.
